Assay results published in PubChem BioAssay (NCATS).
Records with an inconclusive call do not appear. Values without a mark were called inactive. The source made the active and inactive calls. Calls come from the whole dose curve; as a rule, active = well fitted cell-killing curve with a large enough effect; inconclusive = small, poorly fitted or top-dose-only effect, or effect the other way; inactive = flat fitted curve, though single readings scatter.
Potency is the fitted concentration of half-maximal effect.

Experiment: S16 Schwann cell viability assay (CellTiter-Glo assay) (AID 624031); note: nearly all actives have a fitted effect of over 70% in size;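 for activity change, negative = cytotoxicity: cellular ATP luminescence as a viability measure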
Settings: S16 rat Schwann cells viability, 24 h; series mostly up to 57.5 µM; activity change, negative = cytotoxicity: at the top concentration
Excerpt: Charcot-Marie-Tooth-Association [CMTA]
National Center for Advancing Translational Sciences [NCATS]
Charcot-Marie-Tooth (CMT) disease was first characterized by Jean-Martin Charcot and Pierre Marie in France and, independently, by Howard Henry Tooth in England in 1886. CMT is one of the most common inherited neurological diseases, affecting approximately 1 in 2,500 Americans. […] The most prevalent type of CMT is known as CMT1A and caused by a duplication of the PMP22 gene which leads to over-expression of this protein. PMP22 is a glycosylated intrinsic membrane protein accounting for 2-5% of the myelin protein content, and its over-expression results in demyelination and subsequently axonal loss.
A pair of cellular transcription-based assays was developed in the S16 rat Schwann cell lines (Hai, M., et al., 2002) stably transfected with orthogonal reporters - firefly luciferase (Fluc) and beta-lactamase (beta-Lac) - whose expression is driven by an intronic regulatory element of the PMP22 gene (Jones, E.A., et al., 2011) to recapitulate endogenous expression of PMP22. A comprehensive library of approved drugs, the NCGC Pharmaceutical Collection (Huang, R., et al., 2011), was screened in the cross-validating platform of the orthogonal reporter assays to identify drug modulators inhibitory towards PMP22 expression.
A set of counter-screens was devised to address non-specific activity of the library. An ATP-dependent CellTiter-Glo assay (developed by Promega Corp) was utilized to control cell viability. In addition, biochemical Fluc enzyme assay was performed to assess direct inhibition of the Fluc enzymatic activity.
Hai, M., Muja, N., DeVries, G.H., Quarles, R.H. and Patel, P.I. Comparative analysis of Schwann cell lines as model systems for myelin gene transcription studies. J Neurosci Res, 2002. 69(4): pp 497-508
Huang, R., Southall, N., Wang, Y., Yasgar A., Shinn P., Jadhav, A. , Nguyen, D.-T. and Austin, C.P., The NCGC pharmaceutical collection: a comprehensive resource of clinically approved drugs enabling repurposing and chemical genomics. Sci Transl Med, 2011. 3(80): p. 80ps16.
Native S16 cells were seeded in white solid-bottom 1536 well plates at between 500-750 cells/6uL in DMEM medium containing 10% FBS, w/o phenol red. After overnight incubation at 37 degree Celsius/5% C02, 23 nL of compounds or DMSO were delivered to each well using a pin tool, followed by 24h-incubation at 37 degree Celsius/5% C02. Then one volume of CellTiter-Glo assay reagent (Promega) was added to each well for cell viability measured by a ViewLux plate reader (PerkinElmer). The % activity was determined by normalizing to the average readings from wells containing no cells relative to DMSO-treated cells (0% Activity). The concentration-effect curves were then classified based on curve quality (r2), response magnitude and degree of measured activity.
For `O=C1CC2OCC=C3CN4CCC56c7ccccc7N1C5[C@H]2[C@H]3C[C@H]46` (stereo not given in full) (tested in a mixture with another compound), the “activity change, negative = cytotoxicity” value was -8.5%.
With `CN(C)[C@@H](Cc1ccccc1)c1ccccc1` the “activity change, negative = cytotoxicity” value was -6.58%.
For `[S]=[Sb][S][Sb]=[S]`, the “activity change, negative = cytotoxicity” value was 2.45%.
In the case of `C=CC[N+]1(C)CCC23c4c5ccc(O)c4O[C@H]2C(=O)CC[C@@]3(O)C1C5` (stereo not given in full), the “activity change, negative = cytotoxicity” value is reported as 3.93%.
With `C#CC1(O)C=CC2C3CCC4=CC(=O)CCC4C3CCC21CC` (stereo not given) the “activity change, negative = cytotoxicity” value was 11.4%.
With `CCCC(C)C1(CC)C(=O)NC(=S)NC1=O` (stereo not given) the “activity change, negative = cytotoxicity” value was 2.86%.
With `CC1CC[C@@]2(NC1)OC1CC3C4CC[C@@H]5CC(O)CC[C@@]5(C)C4CC[C@]3(C)C1C2C` (stereo not given in full) the “activity change, negative = cytotoxicity” value was -11.5%.
For `CC1(C)S[C@@H]2[C@H](N)C(=O)N2C1C(=O)O` (stereo not given in full), the “activity change, negative = cytotoxicity” value was -2.7% [at 25.7 µM].
In the case of `CN(C)[C@H]1C(=O)C(C(N)=O)=C(O)[C@]2(O)C(=O)C3=C(O)c4c(O)cccc4[C@@](C)(O)[C@H]3C[C@@H]12`, the “activity change, negative = cytotoxicity” value is reported as 11.8% [at 25.7 µM].
In the case of `CC(CO)NC(=O)C1C=C2c3cccc4[nH]cc(c34)CC2N(C)C1` (stereo not given), the “activity change, negative = cytotoxicity” value is reported as -4.13%.
In the case of `O=[N+]([O-])OC1CO[C@H]2C(O[N+](=O)[O-])COC12` (stereo not given in full), the “activity change, negative = cytotoxicity” value is reported as 10.6%.
For `NC(Cc1ccc(Oc2cc(I)c(O)c(I)c2)c(I)c1)C(=O)O` (stereo not given), the “activity change, negative = cytotoxicity” value was 0%.
For `CCOC(=O)c1cncn1[C@@H](C)c1ccccc1`, the “activity change, negative = cytotoxicity” value was 10.5% [at 25.7 µM].
For `COc1ccc2c3c1O[C@H]1[C@@H](O)C=C[C@H]4C(C2)NCCC341` (stereo not given in full), the “activity change, negative = cytotoxicity” value was 0.152%.
With `C[C@]12CC[C@H]3[C@@H](CC[C@@]45O[C@@H]4C(=O)C(C#N)C[C@]35C)[C@@H]1CC[C@@H]2O` (stereo not given in full) the “activity change, negative = cytotoxicity” value was -2.07%.
With `CC1(C)[C@@H](C=C(Cl)Cl)[C@@H]1C(=O)OCc1c(F)c(F)cc(F)c1F` the “activity change, negative = cytotoxicity” value was -11.2%.
With `COc1cc(-c2ccc(-[n+]3nc(-c4ccccc4)nn3-c3ccc([N+](=O)[O-])cc3)c(OC)c2)ccc1-[n+]1nc(-c2ccccc2)nn1-c1ccc([N+](=O)[O-])cc1` the Potency was 28.7 µM (active).
For `CC(=O)Oc1ccc2c3c1OC1[C@@H](OC(C)=O)C=C[C@H]4[C@H](C2)N(C)CC[C@]314` (stereo not given in full), the “activity change, negative = cytotoxicity” value was 0%.
In the case of `CC(Cc1ccccc1)N(C)C` (stereo not given), the “activity change, negative = cytotoxicity” value is reported as -9.42%.
With `CC(=O)O[C@H]1C[C@H](O[C@H]2[C@@H](O)CC(O[C@H]3[C@@H](O)C[C@H](O[C@H]4CC[C@@]5(C)[C@H](CC[C@@H]6[C@@H]5CC[C@]5(C)[C@@H](C7=CC(=O)OC7)CC[C@]65O)C4)O[C@@H]3C)O[C@@H]2C)O[C@H](C)[C@H]1O[C@@H]1O[C@H](CO)[C@@H](O)[C@H](O)[C@H]1O` (stereo not given in full) the “activity change, negative = cytotoxicity” value was -12.2%.
With `CC12CCC3C4CCC(=O)C(O)=C4CCC3C1CCC2OC(=O)CCC1CCCC1` (stereo not given) the “activity change, negative = cytotoxicity” value was 10.3%.
In the case of `C#C[C@]1(O)CC[C@H]2[C@@H]3CCC4=CC(=O)CCC4(C)[C@H]3CCC21C` (stereo not given in full), the “activity change, negative = cytotoxicity” value is reported as -26.9%.
For `C=C1CC2C(CC[C@]3(C)C(=O)CCC23)[C@]2(C)C=CC(=O)C=C12` (stereo not given in full), the “activity change, negative = cytotoxicity” value was -24.9%.
With `CC(C)=CC1C(C(=O)OCc2coc(Cc3ccccc3)c2)C1(C)C` (stereo not given) the “activity change, negative = cytotoxicity” value was -6.33%.
For `OCC(O)[C@H]1O[C@@H]2O[C@H](C(Cl)(Cl)Cl)O[C@@H]2[C@H]1O` (stereo not given in full), the “activity change, negative = cytotoxicity” value was 3.07%.
With `CCOC(=O)/C=C(C)/C=C/CC(C)CCCC(C)C` (stereo not given) the “activity change, negative = cytotoxicity” value was 7.64%.
With `CCC/C=C/C=C/C(=O)OC1/C(=C/C(=O)OC)CC2CC(C(C)O)OC(=O)CC(O)CC3CC(OC(C)=O)C(C)(C)C(O)(CC4C/C(=C/C(=O)OC)CC(/C=C\C(C)(C)C1(O)O2)O4)O3` (stereo not given) the “activity change, negative = cytotoxicity” value was -19%.
In the case of `CN1C2CCC1C(C(=O)O)C(OC(=O)c1ccccc1)C2` (stereo not given), the “activity change, negative = cytotoxicity” value is reported as 1.85%.
With `CC(=O)[C@H]1CC[C@H]2C3CC[C@H]4C[C@H](O)CC[C@]4(C)C3CC[C@]12C` (stereo not given in full) the “activity change, negative = cytotoxicity” value was -30.1%.
For `C[C@]12C=CC(=O)C=C1CC[C@@H]1C2CC[C@]2(C)OC(=O)CCC12` (stereo not given in full), the “activity change, negative = cytotoxicity” value was 4.06%.
With `C[C@H](N)Cc1ccccc1` the “activity change, negative = cytotoxicity” value was 3.03%.
With `C[C@]12CCC3C(CCC4=C(Cl)C(=O)CC[C@@]43C)C1CCC2O` (stereo not given in full) the “activity change, negative = cytotoxicity” value was -3.33%.
With `CCCCCC(O)C1C(=O)OC(C)C(O)\C=C/C=C\C=C/C=C\C=C(\C)C(O)C(O)C(O)CC(O)CC(O)CC(O)CC(O)CC1O` (stereo not given) the “activity change, negative = cytotoxicity” value was 4.69%.
In the case of `CN(C)C1C(=O)C(C(N)=O)C(=O)C2(O)C(=O)C3C(=O)c4c(O)cccc4C(C)(O)C3C(O)C12` (stereo not given), the “activity change, negative = cytotoxicity” value is reported as 0%.
For `C#CCN1CC(=O)N(COC(=O)[C@@H]2[C@@H](C=C(C)C)C2(C)C)C1=O`, the “activity change, negative = cytotoxicity” value was -0.78%.
In the case of `CCC(=O)OC1(c2ccccc2)CCN(C)CC1C` (stereo not given), the “activity change, negative = cytotoxicity” value is reported as -0.795%.
In the case of `COC(C(=O)C(O)C(C)O)C1Cc2cc3cc(OC4CC(OC5CC(O)C(OC)C(C)O5)C(OC(C)=O)C(C)O4)c(C)c(O)c3c(O)c2C(=O)C1OC1CC(OC2CC(OC3CC(C)(O)C(OC(C)=O)C(C)O3)C(O)C(C)O2)C(O)C(C)O1` (stereo not given), the “activity change, negative = cytotoxicity” value is reported as 1.86%.
With `O=C1CC2OCC=C3CN4CC[C@]56c7ccccc7N1C5C2[C@H]3C[C@H]46` (stereo not given in full) the “activity change, negative = cytotoxicity” value was 9.69%.
For `CCCN1CCCC2Cc3nc(N)ncc3CC21` (stereo not given), the “activity change, negative = cytotoxicity” value was 9.22%.
For `C=C1Nc2ccccc2C(=O)N1c1ccccc1C`, the “activity change, negative = cytotoxicity” value was 7.02%.
